Experimental data as given in PubChem BioAssay (NCATS).
Records with an inconclusive call do not appear. Activity calls are given as the source filed them. Calls follow the shape of the dose curve; as a rule, active = well fitted cell-killing curve with a large enough effect; inconclusive = small, poorly fitted or top-dose-only effect, or effect the other way; inactive = no such curve, though single readings can be large or run the other way.
Potency is read from the fitted curve at half-maximal effect.

Assay: Quantitative High-Throughput drug screen in 47 multiple myeloma cell lines against the NCATS MIPE library collection: LP1_DSMZ cell viability assay (AID 1918982); also: nearly all actives have a fitted effect of over 35% in size
Conditions: LP1 myeloma viability, CellTiter-Glo ATP luminescence, 48 h; series mostly up to 45.8 µM
Procedure, shortened: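 MIPE 4.0 approved/investigational drugs; 500 cells/well; 48 h 37 °C humidified 5% CO2; CTG luminescence readout; DMSO = 100%, media = 0% viability.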
In the case of COc1ccc(S(=O)(=O)Nc2cccnc2Nc2ccc(O)cc2)cc1, the Potency is reported as 0.148 µM (active).
With CC(=O)N[C@H]1[C@@H]([C@H](O)[C@H](O)CO)OC(C(=O)O)=C[C@@H]1N=C(N)N the Potency was “inactive”.
For COc1cc(C)c(C=CC(C)=CC=CC(C)=CC(=O)O)c(C)c1C, the Potency was “inactive”.
In the case of CCCCCCCCc1ccc(CCC(N)(CO)CO)cc1, the Potency is reported as 13.2 µM (active).
For C[C@H](CCC(=O)O)[C@H]1CCC2C3C[C@H](O)[C@@H]4C[C@H](O)CC[C@]4(C)C3CC[C@@]21C (some centres undefined), the Potency was “inactive”.
For Oc1cc(-c2nc(-c3ccccc3)[nH]c2-c2ccncc2)ccc1Cl, the Potency was “inactive”.
In the case of C[C@H](CCC(=O)O)[C@H]1CC[C@H]2[C@@H]3[C@H](O)C[C@@H]4C[C@H](O)CC[C@]4(C)[C@@H]3CC[C@]12C, the Potency is reported as “inactive”.
For NC[C@H]1O[C@H](O[C@H]2[C@@H](O)[C@@H](O[C@H]3O[C@H](CO)[C@@H](O)[C@H](N)[C@@H]3O)[C@H](N)C[C@@H]2N)[C@H](N)C[C@H]1O, the Potency was “inactive”.
For COc1cc2c(Nc3ccc(Cl)c(Cl)c3F)ncnc2cc1OCC1C[C@@H]2CN(C)C[C@H]2C1, the Potency was 18.7 µM (active).
In the case of COC(=O)[C@H](CCCN=C(N)N)NS(=O)(=O)c1ccc(C)cc1, the Potency is reported as “inactive”.
In the case of C[N+](C)([O-])CCNc1ccc(NCC[N+](C)(C)[O-])c2c1C(=O)c1c(O)ccc(O)c1C2=O, the Potency is reported as “inactive”.
For CCOC(=O)[C@H](CCc1ccccc1)N[C@@H](C)C(=O)N1[C@@H](C(=O)O)C[C@H]2CCC[C@@H]21, the Potency was 20.9 µM (active).
In the case of Oc1ccc(-c2ccc(-c3cc(Nc4cccc(CNC5CC5)c4)n[nH]3)cc2)c(O)c1, the Potency is reported as 2.64 µM (active).
In the case of C=CCNC1=C2C[C@@H](C)C[C@H](OC)[C@@H](O)[C@@H](C)C=C(C)[C@H](OC(N)=O)[C@@H](OC)C=CC=C(C)C(=O)NC(=CC1=O)C2=O, the Potency is reported as 5.9 µM (active).
For CC(C)(O)Cn1c(NC(=O)c2ccc(-c3cn[nH]c3)s2)nc2cc(CN3CCOCC3)ccc21, the Potency was 1.87 µM (active).
For CCCc1nc(C(C)(C)O)c(C(=O)O)n1Cc1ccc(-c2ccccc2-c2nn[nH]n2)cc1, the Potency was “inactive”.
With COc1cc(OC)cc(-c2ccc3ncc4ccc(=O)n(-c5ccc(N6CCNCC6)c(C(F)(F)F)c5)c4c3c2)c1 the Potency was 5.9 µM (active).
For CC1=C(C(=O)Nc2cc3cn[nH]c3cc2F)C(c2ccc(Cl)cc2F)N=C(c2ccnc(Cl)c2)N1 (centres undefined), the Potency was “inactive”.
In the case of CN(C)CCN1C(=O)c2cccc3cc(N)cc(c23)C1=O, the Potency is reported as 20.9 µM (active).
With COc1cc(C)c(Sc2cnc(NC(=O)c3ccc(CNC(C)C(C)(C)C)cc3)s2)cc1C(=O)N1CCN(C(C)=O)CC1 (centres undefined) the Potency was 16.6 µM (active).
With CCNC(=O)Nc1ccc(-c2nc3c(c(N4CCOC[C@H]4C)n2)CCN(C2COC2)C3)cc1 the Potency was 0.0372 µM (active).
For CON=C(C(=O)N[C@@H]1C(=O)N2C(C(=O)O)=C(Cn3ccc(=N)n3CCO)CS[C@H]12)c1csc(N)n1, the Potency was “inactive”.
In the case of COC[C@H](NC(=O)c1cnc(C)s1)C(=O)N[C@@H](COC)C(=O)N[C@@H](Cc1ccccc1)C(=O)[C@@]1(C)CO1, the Potency is reported as 0.148 µM (active).
With COc1cccc2c1C(=O)c1c(O)c3c(c(O)c1C2=O)C[C@@](O)(C(=O)CO)C[C@@H]3O[C@H]1C[C@H](N)[C@H](OC2CCCCO2)[C@H](C)O1 (some centres undefined) the Potency was 18.7 µM (active).
With Nc1cccc2c1C(=O)N(C1CCC(=O)NC1=O)C2=O (centres undefined) the Potency was “inactive”.
With O=c1ccn([C@@H]2O[C@H](CO)[C@H](O)[C@@H]2F)c(=O)[nH]1 the Potency was “inactive”.
For Cn1cc(CNCC2CCN(c3ncc(C(=O)NO)cn3)CC2)c2ccccc21, the Potency was 0.0418 µM (active).
In the case of CC(=O)NCC(=O)N1[C@H]2CC[C@H]1c1cc(Nc3ncc(C(F)(F)F)c(NC4CCC4)n3)ccc12, the Potency is reported as 7.43 µM (active).
In the case of CC(C)N(CC[C@H](c1ccccc1)c1cc(CO)ccc1O)C(C)C, the Potency is reported as “inactive”.
